For 1 sequence, binding signal results are on record in publication PMC7862700, “An all-to-all approach to the identification of sequence-specific readers for epigenetic DNA modifications on cytosine”.

What all share (assay): DAPPL (digital affinity profiling via proximity ligation, sequencing); 10 mM Tris-HCl pH 7.5, 50 mM NaCl, 1 mM DTT, 4% glycerol, room temperature, 30 min; GST-TFs on glutathione beads, 16-mer random dsDNA library, 0.1% formaldehyde crosslink after washing; high values mean tight binding
Assay [1] concerns the target T1, FLI1 (Homo sapiens, UniProt Q01543 1-452).
T1 sequence: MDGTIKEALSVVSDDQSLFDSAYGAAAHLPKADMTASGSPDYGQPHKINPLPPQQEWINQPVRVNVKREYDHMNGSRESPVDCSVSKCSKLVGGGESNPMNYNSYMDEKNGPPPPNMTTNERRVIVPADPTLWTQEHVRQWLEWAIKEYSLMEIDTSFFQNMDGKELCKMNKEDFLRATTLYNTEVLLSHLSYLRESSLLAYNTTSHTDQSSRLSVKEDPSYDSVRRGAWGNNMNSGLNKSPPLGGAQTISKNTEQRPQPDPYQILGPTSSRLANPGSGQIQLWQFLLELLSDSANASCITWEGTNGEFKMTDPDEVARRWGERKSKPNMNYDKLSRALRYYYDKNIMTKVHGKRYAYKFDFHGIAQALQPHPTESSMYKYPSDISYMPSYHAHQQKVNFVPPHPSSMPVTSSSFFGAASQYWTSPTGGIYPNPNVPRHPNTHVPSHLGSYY
Conditions: protein: recombinant; tags: N-terminal GST; dsDNA, one strand shown. Summed up: (§1)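 Human transcription factors were made in yeast as GST fusions, captured on glutathione beads and barcoded with DNA. With a tag-only sample included, the pool was incubated with 200 nmole of a random double-stranded 16-mer DNA library in Tris/NaCl/DTT/glycerol buffer at room temperature for 30 min, then crosslinked with 0.1% formaldehyde after washing, ligated by proximity, amplified and sequenced. For binding signal, each hexamer's read frequency for a factor is divided by its frequency for the tag-only sample.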

Assay [2] has as its target T2, ELK1 (Homo sapiens, UniProt P19419 1-428).
T2 sequence: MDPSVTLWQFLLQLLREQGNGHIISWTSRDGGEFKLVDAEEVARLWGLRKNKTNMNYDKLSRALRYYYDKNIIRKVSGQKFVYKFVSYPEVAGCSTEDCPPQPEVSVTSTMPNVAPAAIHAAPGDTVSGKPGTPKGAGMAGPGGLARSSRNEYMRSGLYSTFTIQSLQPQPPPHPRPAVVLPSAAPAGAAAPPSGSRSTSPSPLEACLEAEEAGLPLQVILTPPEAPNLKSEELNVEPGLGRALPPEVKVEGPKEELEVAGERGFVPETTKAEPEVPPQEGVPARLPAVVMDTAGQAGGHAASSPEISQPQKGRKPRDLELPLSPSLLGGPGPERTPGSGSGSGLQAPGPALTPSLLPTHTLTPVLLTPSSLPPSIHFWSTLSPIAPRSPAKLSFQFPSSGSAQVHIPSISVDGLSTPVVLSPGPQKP
Particulars: protein: recombinant; tags: N-terminal GST; dsDNA, one strand shown. Put shortly: as §1

Assay [3] concerns the target T3, GABPA (Homo sapiens, UniProt Q06546 1-454).
T3 sequence: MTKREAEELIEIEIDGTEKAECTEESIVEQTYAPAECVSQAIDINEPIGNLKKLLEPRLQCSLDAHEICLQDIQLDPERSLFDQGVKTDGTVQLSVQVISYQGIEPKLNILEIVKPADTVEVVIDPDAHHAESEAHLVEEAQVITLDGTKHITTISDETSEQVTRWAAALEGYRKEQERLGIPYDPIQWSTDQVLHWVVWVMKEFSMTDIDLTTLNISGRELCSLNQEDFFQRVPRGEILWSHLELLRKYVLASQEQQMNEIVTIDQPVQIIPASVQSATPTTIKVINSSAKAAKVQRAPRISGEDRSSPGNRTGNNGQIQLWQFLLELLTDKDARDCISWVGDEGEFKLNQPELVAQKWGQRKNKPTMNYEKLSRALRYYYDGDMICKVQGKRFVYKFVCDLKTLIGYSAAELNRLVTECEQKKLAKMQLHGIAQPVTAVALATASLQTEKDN
Particulars: protein: recombinant; tags: N-terminal GST; dsDNA, one strand shown. Summed up:
as §1

Assay [4] deals with T4, ERG (Homo sapiens, UniProt P11308 1-479).
T4 sequence: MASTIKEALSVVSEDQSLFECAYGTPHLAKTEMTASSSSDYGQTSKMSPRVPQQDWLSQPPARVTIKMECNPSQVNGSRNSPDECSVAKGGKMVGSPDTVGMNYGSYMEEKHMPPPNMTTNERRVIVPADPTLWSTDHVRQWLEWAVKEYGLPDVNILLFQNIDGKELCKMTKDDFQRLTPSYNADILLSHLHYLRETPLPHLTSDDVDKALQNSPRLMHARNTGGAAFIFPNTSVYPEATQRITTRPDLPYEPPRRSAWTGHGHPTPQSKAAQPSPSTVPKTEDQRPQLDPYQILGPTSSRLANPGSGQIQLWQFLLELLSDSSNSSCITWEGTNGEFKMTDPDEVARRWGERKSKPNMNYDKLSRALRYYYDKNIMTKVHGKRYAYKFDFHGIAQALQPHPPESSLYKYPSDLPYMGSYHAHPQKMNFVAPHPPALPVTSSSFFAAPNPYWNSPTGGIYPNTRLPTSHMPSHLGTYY
Conditions: protein: recombinant; tags: N-terminal GST; dsDNA, one strand shown. Put shortly:
as §1

Assay [5] addresses ELF1 (Homo sapiens, UniProt P32519 1-619). Particulars: protein: recombinant; tags: N-terminal GST; dsDNA, one strand shown. Summed up:
as §1

Assay [6] deals with T5, EHF (Homo sapiens, UniProt Q9NZC4 1-300).
T5 sequence: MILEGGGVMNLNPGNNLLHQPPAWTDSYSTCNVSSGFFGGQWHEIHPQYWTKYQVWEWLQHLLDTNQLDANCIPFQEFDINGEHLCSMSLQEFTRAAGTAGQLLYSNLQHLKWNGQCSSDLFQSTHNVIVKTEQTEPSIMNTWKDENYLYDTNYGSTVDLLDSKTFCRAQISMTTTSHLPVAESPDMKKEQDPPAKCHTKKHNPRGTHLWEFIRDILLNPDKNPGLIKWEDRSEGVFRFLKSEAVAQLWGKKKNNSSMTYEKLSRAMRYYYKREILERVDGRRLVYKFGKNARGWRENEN
Conditions: protein: recombinant; tags: N-terminal GST; dsDNA, one strand shown. Summed up: as §1

Assay [7] concerns the target SPI1 (Homo sapiens, UniProt P17947 1-270). Particulars: protein: recombinant; tags: N-terminal GST; dsDNA, one strand shown. Put shortly: as §1
Assay [8] concerns the target SPIB (Homo sapiens, UniProt Q01892 1-262). Conditions: protein: recombinant; tags: N-terminal GST; dsDNA, one strand shown. Summed up:
as §1

For assay [9], the target named is T6, ELK3 (Homo sapiens, UniProt P41970 1-407).
T6 sequence: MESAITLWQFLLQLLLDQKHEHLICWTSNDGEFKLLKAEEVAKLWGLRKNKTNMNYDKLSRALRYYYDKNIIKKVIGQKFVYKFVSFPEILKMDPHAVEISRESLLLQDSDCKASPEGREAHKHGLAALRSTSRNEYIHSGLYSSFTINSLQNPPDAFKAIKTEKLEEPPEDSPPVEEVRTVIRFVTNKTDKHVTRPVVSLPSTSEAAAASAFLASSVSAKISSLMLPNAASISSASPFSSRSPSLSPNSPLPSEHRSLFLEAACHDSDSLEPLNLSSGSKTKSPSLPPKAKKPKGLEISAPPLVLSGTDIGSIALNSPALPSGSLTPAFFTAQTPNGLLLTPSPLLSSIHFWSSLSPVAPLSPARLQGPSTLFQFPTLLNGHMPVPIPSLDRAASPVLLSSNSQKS
Particulars: protein: recombinant; tags: N-terminal GST; dsDNA, one strand shown. Summed up:
as §1

Assay [10] addresses T7, FEV (Homo sapiens, UniProt Q99581 1-238).
T7 sequence: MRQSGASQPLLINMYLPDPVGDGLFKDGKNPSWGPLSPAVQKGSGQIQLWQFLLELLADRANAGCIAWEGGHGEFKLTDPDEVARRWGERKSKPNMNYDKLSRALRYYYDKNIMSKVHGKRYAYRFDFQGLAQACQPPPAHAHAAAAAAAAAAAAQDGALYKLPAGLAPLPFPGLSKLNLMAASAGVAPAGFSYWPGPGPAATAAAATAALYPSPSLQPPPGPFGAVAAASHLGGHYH
Conditions: protein: recombinant; tags: N-terminal GST; dsDNA, one strand shown. Put shortly: as §1

For assay [11], the target named is ETV5 (Homo sapiens, UniProt P41161 1-510). Conditions: protein: recombinant; tags: N-terminal GST; dsDNA, one strand shown. Put shortly:
as §1

The target in assay [12] is HSF1 (Homo sapiens, UniProt Q00613 1-529). Particulars: protein: recombinant; tags: N-terminal GST; chain copies: 3; dsDNA, one strand shown. Summed up:
as §1

Assay [13] has as its target T8, SPIC (Homo sapiens, UniProt Q8N5J4 1-248).
T8 sequence: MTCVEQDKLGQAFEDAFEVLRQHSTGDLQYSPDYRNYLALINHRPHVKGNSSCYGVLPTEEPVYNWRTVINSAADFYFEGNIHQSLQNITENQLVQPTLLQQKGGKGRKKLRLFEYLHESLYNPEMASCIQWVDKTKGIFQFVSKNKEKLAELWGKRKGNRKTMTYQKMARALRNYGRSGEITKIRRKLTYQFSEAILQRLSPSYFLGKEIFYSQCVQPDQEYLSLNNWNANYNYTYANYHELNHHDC
Conditions: protein: recombinant; tags: N-terminal GST; dsDNA, one strand shown. Summed up:
as §1

Assay [14] concerns the target ELF4 (Homo sapiens, UniProt Q99607 1-663). Conditions: protein: recombinant; tags: N-terminal GST; dsDNA, one strand shown. Put shortly:
as §1

The target in assay [15] is T9, ELK4 (Homo sapiens, UniProt P28324-2 1-405).
T9 sequence: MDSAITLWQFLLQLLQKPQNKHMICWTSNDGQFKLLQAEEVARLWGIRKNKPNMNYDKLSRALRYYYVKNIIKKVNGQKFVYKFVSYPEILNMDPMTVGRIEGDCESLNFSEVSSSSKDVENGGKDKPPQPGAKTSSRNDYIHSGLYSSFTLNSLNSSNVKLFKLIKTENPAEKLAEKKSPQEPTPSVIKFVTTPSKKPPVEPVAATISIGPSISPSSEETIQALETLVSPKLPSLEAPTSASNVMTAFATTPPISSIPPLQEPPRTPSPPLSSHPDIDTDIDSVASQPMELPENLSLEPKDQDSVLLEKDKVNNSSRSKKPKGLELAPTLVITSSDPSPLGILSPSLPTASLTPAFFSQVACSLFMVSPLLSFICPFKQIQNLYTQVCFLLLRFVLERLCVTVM
Particulars: protein: recombinant; tags: N-terminal GST; dsDNA, one strand shown. Put shortly: as §1

Assay [16] concerns the target T10, ETV2 (Homo sapiens, UniProt O00321 1-342).
T10 sequence: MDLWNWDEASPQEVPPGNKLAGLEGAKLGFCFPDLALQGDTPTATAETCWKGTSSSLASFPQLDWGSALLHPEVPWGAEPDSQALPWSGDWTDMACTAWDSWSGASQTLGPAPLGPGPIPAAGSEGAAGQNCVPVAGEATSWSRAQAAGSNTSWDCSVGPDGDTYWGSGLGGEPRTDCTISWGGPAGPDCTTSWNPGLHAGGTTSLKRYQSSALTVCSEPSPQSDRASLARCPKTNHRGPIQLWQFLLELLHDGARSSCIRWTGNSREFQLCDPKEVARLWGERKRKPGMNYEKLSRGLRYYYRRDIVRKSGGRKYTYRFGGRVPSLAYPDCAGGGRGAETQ
Conditions: protein: recombinant; tags: N-terminal GST; dsDNA, one strand shown. Summed up:
as §1

In assay [17] the target is T11, ELF3 (Homo sapiens, UniProt P78545 1-371).
T11 sequence: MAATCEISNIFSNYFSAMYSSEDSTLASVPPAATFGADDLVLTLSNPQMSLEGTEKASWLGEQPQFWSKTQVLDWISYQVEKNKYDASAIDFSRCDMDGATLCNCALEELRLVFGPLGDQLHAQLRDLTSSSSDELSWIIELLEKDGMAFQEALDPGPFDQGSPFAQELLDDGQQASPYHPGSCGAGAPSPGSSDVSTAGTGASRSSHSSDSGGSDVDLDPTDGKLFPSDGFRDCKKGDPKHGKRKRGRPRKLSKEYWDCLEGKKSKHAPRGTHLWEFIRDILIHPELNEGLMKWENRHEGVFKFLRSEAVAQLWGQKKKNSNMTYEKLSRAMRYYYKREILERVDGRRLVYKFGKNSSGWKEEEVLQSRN
Conditions: protein: recombinant; tags: N-terminal GST; dsDNA, one strand shown. Put shortly:
as §1

Assay [18] addresses ETV1 (Homo sapiens, UniProt P50549 1-477). Conditions: protein: recombinant; tags: N-terminal GST; dsDNA, one strand shown. Summed up:
as §1

Sequence of ETV1 (P50549 whole entry): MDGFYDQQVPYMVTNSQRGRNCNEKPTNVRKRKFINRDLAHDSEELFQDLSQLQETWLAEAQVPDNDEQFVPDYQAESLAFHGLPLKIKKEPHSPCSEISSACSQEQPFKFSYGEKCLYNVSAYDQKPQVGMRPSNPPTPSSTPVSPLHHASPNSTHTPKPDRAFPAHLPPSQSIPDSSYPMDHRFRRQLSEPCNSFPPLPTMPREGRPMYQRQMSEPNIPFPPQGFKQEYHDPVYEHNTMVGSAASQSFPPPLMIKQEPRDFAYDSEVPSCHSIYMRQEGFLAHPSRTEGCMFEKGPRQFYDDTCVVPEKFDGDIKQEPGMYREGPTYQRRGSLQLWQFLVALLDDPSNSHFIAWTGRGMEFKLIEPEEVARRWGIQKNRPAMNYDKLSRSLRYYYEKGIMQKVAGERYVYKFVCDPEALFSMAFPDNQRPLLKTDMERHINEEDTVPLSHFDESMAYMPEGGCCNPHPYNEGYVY
Sequence of SPIB (Q01892 whole entry): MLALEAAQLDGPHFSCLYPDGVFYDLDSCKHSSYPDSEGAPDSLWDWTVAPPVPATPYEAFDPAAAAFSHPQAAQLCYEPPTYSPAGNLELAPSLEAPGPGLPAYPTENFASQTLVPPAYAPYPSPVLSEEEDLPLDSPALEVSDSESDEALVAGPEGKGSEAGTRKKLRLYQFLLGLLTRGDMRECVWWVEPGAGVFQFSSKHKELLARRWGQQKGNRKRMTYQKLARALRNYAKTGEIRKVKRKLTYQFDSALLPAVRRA
Sequence of HSF1 (Q00613 whole entry): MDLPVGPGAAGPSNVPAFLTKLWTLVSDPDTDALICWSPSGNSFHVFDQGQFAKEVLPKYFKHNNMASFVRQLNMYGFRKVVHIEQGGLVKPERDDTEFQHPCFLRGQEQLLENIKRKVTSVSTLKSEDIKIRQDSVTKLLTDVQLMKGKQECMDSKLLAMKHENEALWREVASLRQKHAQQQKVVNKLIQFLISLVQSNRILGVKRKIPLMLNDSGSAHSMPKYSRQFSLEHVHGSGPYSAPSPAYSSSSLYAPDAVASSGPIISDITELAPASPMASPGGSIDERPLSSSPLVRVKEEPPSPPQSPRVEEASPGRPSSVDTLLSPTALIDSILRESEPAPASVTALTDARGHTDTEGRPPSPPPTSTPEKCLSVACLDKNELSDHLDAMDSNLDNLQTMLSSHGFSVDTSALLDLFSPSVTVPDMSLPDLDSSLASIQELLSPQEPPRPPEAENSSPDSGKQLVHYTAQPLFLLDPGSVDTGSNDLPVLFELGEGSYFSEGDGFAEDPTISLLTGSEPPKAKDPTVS
Sequence of ELF4 (Q99607 whole entry): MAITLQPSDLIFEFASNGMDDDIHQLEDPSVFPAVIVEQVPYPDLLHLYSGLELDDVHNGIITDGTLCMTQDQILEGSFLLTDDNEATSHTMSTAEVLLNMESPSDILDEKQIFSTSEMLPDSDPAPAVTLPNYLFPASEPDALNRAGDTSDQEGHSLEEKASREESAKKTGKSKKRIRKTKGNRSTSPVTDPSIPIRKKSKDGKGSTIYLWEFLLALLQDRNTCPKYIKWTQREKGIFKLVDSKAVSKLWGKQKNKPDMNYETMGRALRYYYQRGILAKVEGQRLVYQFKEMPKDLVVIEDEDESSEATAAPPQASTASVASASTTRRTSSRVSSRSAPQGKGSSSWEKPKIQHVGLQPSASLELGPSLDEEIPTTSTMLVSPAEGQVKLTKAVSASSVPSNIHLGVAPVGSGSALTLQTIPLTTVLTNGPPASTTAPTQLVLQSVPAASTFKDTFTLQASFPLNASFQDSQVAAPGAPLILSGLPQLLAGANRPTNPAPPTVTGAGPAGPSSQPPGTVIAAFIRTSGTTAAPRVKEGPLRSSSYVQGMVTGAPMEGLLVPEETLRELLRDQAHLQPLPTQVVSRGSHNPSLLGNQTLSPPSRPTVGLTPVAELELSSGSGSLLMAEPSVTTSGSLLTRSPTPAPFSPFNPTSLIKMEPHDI
Sequence of ELF1 (P32519 whole entry): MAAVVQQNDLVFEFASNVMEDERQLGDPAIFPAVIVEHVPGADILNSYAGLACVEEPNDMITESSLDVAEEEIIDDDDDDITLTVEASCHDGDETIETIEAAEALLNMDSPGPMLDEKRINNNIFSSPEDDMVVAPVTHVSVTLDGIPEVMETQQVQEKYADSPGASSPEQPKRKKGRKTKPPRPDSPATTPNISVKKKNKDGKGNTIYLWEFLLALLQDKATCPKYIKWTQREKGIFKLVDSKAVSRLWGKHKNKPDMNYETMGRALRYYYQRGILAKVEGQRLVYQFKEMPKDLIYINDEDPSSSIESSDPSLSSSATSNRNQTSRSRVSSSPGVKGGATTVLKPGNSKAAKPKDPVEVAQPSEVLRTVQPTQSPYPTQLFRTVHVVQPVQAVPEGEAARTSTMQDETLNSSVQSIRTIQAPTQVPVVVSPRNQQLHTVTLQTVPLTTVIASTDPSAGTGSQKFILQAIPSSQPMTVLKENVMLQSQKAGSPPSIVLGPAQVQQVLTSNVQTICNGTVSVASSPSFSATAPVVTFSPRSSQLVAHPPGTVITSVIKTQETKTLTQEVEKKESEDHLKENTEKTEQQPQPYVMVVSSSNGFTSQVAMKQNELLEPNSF
Sequence of ETV5 (P41161 whole entry): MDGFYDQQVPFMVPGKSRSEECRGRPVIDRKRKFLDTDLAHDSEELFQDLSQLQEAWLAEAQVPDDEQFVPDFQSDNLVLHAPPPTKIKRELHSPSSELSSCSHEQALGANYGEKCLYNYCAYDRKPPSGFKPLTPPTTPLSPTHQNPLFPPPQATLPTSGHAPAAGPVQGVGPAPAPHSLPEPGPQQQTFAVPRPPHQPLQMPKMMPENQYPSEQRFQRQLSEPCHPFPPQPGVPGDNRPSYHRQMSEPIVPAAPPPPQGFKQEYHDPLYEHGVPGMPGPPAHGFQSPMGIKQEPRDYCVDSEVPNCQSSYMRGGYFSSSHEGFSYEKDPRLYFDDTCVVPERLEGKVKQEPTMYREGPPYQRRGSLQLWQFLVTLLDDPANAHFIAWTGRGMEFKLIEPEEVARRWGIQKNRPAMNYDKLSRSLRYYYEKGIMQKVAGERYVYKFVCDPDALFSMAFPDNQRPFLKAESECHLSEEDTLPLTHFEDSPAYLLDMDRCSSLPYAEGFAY

Take TGTACA: the binding signal in assay [1] was 1.22 fold enrichment (6-mer frequency, TF over GST control); in assay [2], 1.26 fold enrichment (6-mer frequency, TF over GST control); in assay [3] it was 1.1 fold enrichment (6-mer frequency, TF over GST control); in assay [4], 1.24 fold enrichment (6-mer frequency, TF over GST control); in assay [5] it was 1.23 fold enrichment (6-mer frequency, TF over GST control); in assay [6] it was 1.26 fold enrichment (6-mer frequency, TF over GST control). The binding signal was 1.28 fold enrichment (6-mer frequency, TF over GST control) in [7]; 1.35 fold enrichment (6-mer frequency, TF over GST control) in assay [8]; 1.11 fold enrichment (6-mer frequency, TF over GST control) in [9]; 1.24 fold enrichment (6-mer frequency, TF over GST control) in [10]; 1.17 fold enrichment (6-mer frequency, TF over GST control) in assay [11]; 1.01 fold enrichment (6-mer frequency, TF over GST control) in assay [12]. In addition, the binding signal is 1.45 fold enrichment (6-mer frequency, TF over GST control) in assay [13]; 1.36 fold enrichment (6-mer frequency, TF over GST control) in assay [14]; 1.17 fold enrichment (6-mer frequency, TF over GST control) in [15]; 1.19 fold enrichment (6-mer frequency, TF over GST control) in assay [16]; 1.01 fold enrichment (6-mer frequency, TF over GST control) in [17]; 1.15 fold enrichment (6-mer frequency, TF over GST control) in [18].
